This is part of a sample that, as a whole, favours compounds with a hit. Of some 83,000 tested, about 20% had one in any assay.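 Single-dose data. Exposure time 48 hours. Values below 10 considered active.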 A number with no mark means an inactive call. Calls of active or inactive are those of the source.

What all share (assay): NCI-60 one-dose screen, 48 h (100 = growth as untreated, 0 = no growth, -100 = all killed)
Common to all, as to settings: 10 µM

The test system of experiment [1] is DU-145 prostate.
For experiment [2], the system named is K-562 leukemia.
For experiment [3], the system named is MALME-3M melanoma.
Experiment [4] concerns MDA-MB-231 breast.
For experiment [5], the system named is RXF 393 renal.
For experiment [6], the system named is SF-268 CNS.
Experiment [7] relates to SF-295 CNS.
Experiment [8] relates to SF-539 CNS.
Experiment [9] concerns UACC-257 melanoma.
In experiment [10] the test system is M14 melanoma.

On to `COc1ccc(-c2cc(-c3ccc(OC)c(OC)c3)nc(SCCCC(=O)NO)n2)cc1`, for which the growth was -2.45% (active) in [1]; 7.32% (active) in experiment [2]; -6.87% (active) in experiment [3]; -10% (active) in experiment [4]; -46.6% (active) in experiment [5]; 2.03% (active) in experiment [6]. For the same compound, the growth in experiment [7] was -36.8% (active); in experiment [8], 1.28% (active); in experiment [9] it was 9.39% (active); in experiment [10], -41.5% (active).

Regarding `COc1cc(CNC(=O)C2CSC3(C)c4ccccc4C(=O)N23)cc(OC)c1OC` (stereo not given), the growth is 109% in [1]; 71.9% in experiment [2]; 109% in [3]; 98.3% in experiment [4]; 98.7% in [5]; 101% in experiment [6]. Moreover, the growth is 104% in [7], 98.2% in [8], 73.8% in experiment [9] and 108% in experiment [10].

On to `Nc1cc(Br)c(-c2nn3c(CCC(=O)c4nc5ccccc5[nH]4)nnc3s2)c(Br)c1`, for which the growth in experiment [1] was 102%; in experiment [2], 7.05% (active); in experiment [3], 95.8%; in experiment [4], 99%; in [5], 109%; in experiment [6], 99.7%. Also, the growth in experiment [7] was 108%; in experiment [8], 83.4%; in experiment [9] it was 116%; in [10], 97.5%.

Turning to `O=C1/C(=C/c2ccc([N+](=O)[O-])s2)Oc2cc(Cl)ccc21`, the growth in experiment [1] is 32.2%; in experiment [2], -8.29% (active); in [3], -49.5% (active); in experiment [4] it was -71.7% (active); in experiment [5], -49.6% (active); in experiment [6], -59.4% (active). In addition, the growth is 52.1% in [7], -10.9% (active) in experiment [8], 31.7% in [9] and 2.51% (active) in experiment [10].

Turning to `N#CCc1csc(Cc2ccccc2)n1`, the growth is 108% in experiment [1]; 103% in experiment [2]; 101% in [3]; 114% in experiment [4]; 119% in experiment [5]; 100% in experiment [6]. The growth is 106% in experiment [7], 104% in [8], 94.5% in experiment [9] and 101% in experiment [10].

On to `CC(=O)[C@H]1CC[C@]2(C)[C@@H]1CC[C@@H]1[C@@]3(C)CC(CCC#N)(CCC#N)C(=O)C(C)(C)[C@@H]3CC[C@]12C`, for which the growth in experiment [1] is 108%; in experiment [2], 110%; in experiment [3], 105%; in [4] it was 105%; in experiment [5], 90.6%; in [6], 98.9%. Besides, the growth in experiment [7] was 98.2%; in experiment [8], 101%; in experiment [9], 107%; in [10], 95.9%.

`S=C(NCc1ccccc1)NCc1ccccc1`: the growth is 107% in experiment [1]; 98.7% in experiment [2]; 95.3% in [3]; 100% in [4]; 101% in experiment [5]; 95.8% in experiment [6]. In addition, the growth was 95.8% in experiment [7], 101% in [8], 81.9% in experiment [9] and 101% in experiment [10].

For `COc1ccc(-c2nn(-c3cccc(Cl)c3)cc2-c2cc(-c3ccccc3)nc(N)n2)cc1`, the growth is 95.1% in experiment [1]; -3.82% (active) in experiment [2]; 52.1% in experiment [3]; 35.1% in [4]; 56.2% in experiment [5]; 65.7% in experiment [6]. Besides, the growth is 55% in experiment [7], 89% in experiment [8], 81.1% in experiment [9] and 52.6% in experiment [10].

As for `CC(C)N(CCOc1cccc(-c2nc3sccn3c2-c2ccnc(S(C)(=O)=O)n2)c1)C(C)C`, the growth was 89.8% in experiment [1]; 69.1% in experiment [2]; 91.3% in [3]; 57.8% in [4]; 65.3% in [5]; 92.5% in experiment [6]. The growth in [7] is 103%; in experiment [8], 91.9%; in experiment [9], 104%; in [10], 111%.

With `O=C(CSc1nnc(-c2cccnc2SCc2ccccc2)o1)Nc1nc(Cl)cc(Cl)n1`, the growth in [1] was 107%; in experiment [2] it was 92.8%; in [3] it was 94%; in experiment [4], 92%; in [5], 105%; in [6], 99.7%. Moreover, the growth in experiment [7] is 96.8%; in [8], 101%; in experiment [9], 113%; in experiment [10] it was 92%.

With `CCN1CCN(CCC(=O)Nc2cccc(-n3cc(-c4ccncc4)c(-c4ccc(Cl)c(OC)c4)n3)c2)CC1`, the growth is 12.4% in experiment [1]; -34% (active) in [2]; -63.6% (active) in [3]; 4.87% (active) in experiment [4]; -7.05% (active) in [5]; 35.4% in experiment [6]. The growth in [7] was 9.42% (active); in experiment [8], -51.9% (active); in experiment [9] it was -85.5% (active); in experiment [10], -63.4% (active).

On to `CCn1c(SC/C(=N/O)c2ccccc2)nnc1-c1ccccc1`, for which the growth in [1] is 107%; in experiment [2] it was 86%; in [3] it was 98.6%; in experiment [4] it was 94.6%; in [5], 117%; in experiment [6], 108%. For the same compound, the growth was 109% in [7], 93.7% in experiment [8], 104% in experiment [9] and 109% in [10].

Consider `COc1cc(/C=C2\CCCC3C2=Nc2ccccc2NC3c2cc(OC)c(OC)c(OC)c2)cc(OC)c1OC` (stereo not given), for which the growth in experiment [1] was 4.98% (active); in experiment [2], 5.35% (active); in experiment [3], -34.9% (active); in [4], 24.1%; in experiment [5] it was -49.6% (active); in experiment [6] it was 26%. In addition, the growth in experiment [7] is -10.8% (active); in experiment [8], 35.2%; in experiment [9], 16.3%; in experiment [10], -0.908% (active).

The values above are taken from PubChem BioAssay (NCI).
